Experimental findings from PubChem BioAssay (Tox21) are described below.

Several values for one entry are separate records, joined by “and”; a condition that tells them apart may be missing. Equal values may be shown once. Results filed as inconclusive are left out. More than one record can exist for a structure, and the calls need not agree. Activity calls are given as the source filed them. Unless noted, the call rests on the fitted dose curve.

Assay [1] can be described thus: Nuclear factor erythroid 2-related factor 2/antioxidant responsive element (Nrf2/ARE) small molecule agonists: qHTS cell viability counter screen in human keratinocytes (AID 1919968; active means well fitted curve in the direction sought with a large enough effect in the repeat runs; an effect the other way counts as inactive or inconclusive; further: nearly all actives have a fitted effect of over 55% in size). In outline: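 In human HaCaT keratinocytes stably expressing an ARE-driven luciferase, compound exposure lasted 23 h at 37 C under 5% CO2. Viable cells are quantified with a protease-based fluorogenic reagent (CellTiter-Fluor) read 1 h after addition.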

Assay [2] can be described thus: Nuclear factor erythroid 2-related factor 2/antioxidant responsive element (Nrf2/ARE) small molecule agonists: luciferase reporter gene qHTS assay in human keratinocytes (AID 1919969). Further: nearly all actives have a fitted effect of over 35% in size. Further: potency means the concentration at half of the fitted maximal effect.
The target of assay [3] is Gonadotropin-releasing hormone receptor (Homo sapiens) (UniProt P30968). As to the kind of experiment: Human gonadotropin-releasing hormone receptor (GnRHR) small molecule agonists, calcium flux assay in GnRHR-HEK293 cells (AID 1920063). Further: nearly all actives have a fitted effect of over 35% in size. The procedure, abridged: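 Intracellular calcium rise is the read-out: engineered human GnRHR HEK293 cells, dye-loaded, are exposed to DMSO-dissolved compounds and fluorescence at Ex/Em 480/540 is tracked for 3 min.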
On the technique in general: Calcium assays in cells follow changes in intracellular calcium, usually with a dye or a luminescent sensor.

For assay [4], the target named is KiSS-1 receptor (Homo sapiens) (UniProt Q969F8). The assay is described as follows: Human kisspeptin (KISS1R) small molecule agonists, calcium flux assay in KISS1R-HEK293 cells (AID 1920064; active means well fitted curve in the direction sought with a large enough effect in the repeat runs; an effect the other way counts as inactive or inconclusive). In outline: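 Concentration-response testing used 15 concentrations in triplicate on human KISS1R-expressing HEK293 cells. Calcium-dependent fluorescence (Ex/Em 480/540) was followed kinetically for 3 min after compound transfer.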

Assay [5] is described as follows: G protein-coupled receptor (GPCR) small molecule agonists, calcium flux assay: HEK293 wild type cell line counter screen (AID 1920065). In outline: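 Fluorescence intensity signals activation. After overnight (18 h) culture and a 1 h calcium dye load at 37 C, compounds are added by pin tool and the plate read at 480/540 nm for 3 min in 1 s steps.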
The nature of assay [6]: p53 small molecule agonists, cell-based qHTS assay with human liver microsomes: qHTS cell viability counter screen (AID 1963579). Further: nearly all actives have a fitted effect of over 45% in size. The procedure, abridged:
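p53RE-bla cells (4,000/well) were pre-incubated 5 h at 37 C, then given compounds in DMSO plus human liver microsomes (0.5 mg/mL final) and NADPH (0.5 mg/mL final) for 16 h at 37 C. Viability was read by CellTiter-Glo luminescence.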
On the technique in general: In qHTS, concentration-response curves come from the screen itself.

A short description of assay [7]: p53 small molecule agonists, cell-based qHTS assay with rat liver microsomes: qHTS cell viability counter screen (AID 1963580). Further: nearly all actives have a fitted effect of over 45% in size. In outline:
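Cytotoxicity counter screen: intracellular ATP read by CellTiter-Glo luminescence in the p53 reporter wells. HCT-116 p53RE-bla cells were treated for 16 h at 37 C alongside rat liver microsomes and NADPH, each 0.5 mg/mL final.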

A short description of assay [8]: p53 small molecule agonists, cell-based qHTS assay: qHTS cell viability counter screen (AID 1963581). Further: nearly all actives have a fitted effect of over 45% in size. The procedure, abridged: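 Luminescence from CellTiter-Glo, reflecting ATP content, serves as the cytotoxicity measure; it is taken after the 2 h reporter substrate step in HCT-116 p53RE-bla cells dosed for 16 h at 37 C.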
Assay [9] addresses 5-hydroxytryptamine receptor 2A (Homo sapiens) (UniProt P28223). The assay is described as follows: 5-hydroxytryptamine receptor 2A (HTR2A) small molecule antagonists, cell-based qHTS assay (AID 1963586). Further: nearly all actives have a fitted effect of over 45% in size. Further: potency means the concentration at half of the fitted maximal effect. The procedure, abridged: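 CHO cells stably expressing human HTR2A were plated for 18 h at 37 C, then loaded with calcium dye for 1 h. Compounds were preincubated 5 min at room temperature before DOI (4 nM solution) was added. Kinetic fluorescence was read for 3 min.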

Assay [10] shares this target. As to the kind of experiment: 5-hydroxytryptamine receptor 2A (HTR2A) small molecule agonists, cell-based qHTS assay (AID 1963587). Further: nearly all actives have a fitted effect of over 30% in size. In outline:
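Kinetic calcium-flux fluorescence (2 min, 1 sec intervals) after compound addition in agonist mode. HTR2A-CHO cells were cultured 18 h, then dye-loaded 1 h at 37 C.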

Assay [11] can be described thus: cAMP Responsive Elements (CRE) small molecule agonists, cell-based qHTS assay (AID 1963590). In outline: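 Compound exposure lasted 3 h at 37 C/5% CO2 in CRE-bla HEK 293T cells grown in assay medium with 10% dialyzed FBS and 25 mM HEPES. Reporter signal came from LiveBLAzer B/G FRET substrate, 2 h, room temperature.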
Assay [12] deals with Beta-2 adrenergic receptor (Homo sapiens) (UniProt P07550). The assay is described as follows: Adrenergic beta2 receptor (ADRB2) small molecule antagonists, cell-based qHTS assay (AID 1963592). Further: series mostly up to about 92 µM; nearly all actives have a fitted effect of over 50% in size. The procedure, abridged: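 Assay format: CHO-ADRB2 cells, 18-20hr seeding at 37C/5% CO2, then compound plus 1nM isoproterenol agonist mix for 0.5hr RT. Homogeneous time-resolved fluorescence cAMP detection after 1hr, expressed as 665/615 nm ratio.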

For assay [13] the target is unchanged. The assay is described as follows: Adrenergic beta2 receptor (ADRB2) small molecule agonists, cell-based qHTS assay (AID 1963593).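 Further: CHO cells stably overexpressing human ADRB2.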 In outline:
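CHO cells stably over-expressing ADRB2 were plated overnight at 37C, then dosed with compounds plus a stimulation mix containing 100uM IBMX and 25uM Ro-20-1724 for 0.5hr at room temperature. cAMP was measured by HTRF competition, 1hr.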

Assay [14] addresses D(2) dopamine receptor (Homo sapiens) (UniProt P14416). The assay is described as follows: Dopamine D2 receptor (DRD2) small molecule agonists, cell-based qHTS assay (AID 1963594). Further: nearly all actives have a fitted effect of over 35% in size. In outline:
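cAMP accumulation in DRD2-HEK293 cells measured by HTRF after 1 h detection; compounds added 10 min before NKH477 (200nM […]) forskolin-analogue stimulation, 30 min at room temperature, with Ro20-1724 present at 0.1 mM final.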

Assay [15] has the same target. The assay is described as follows: Dopamine D2 receptor (DRD2) small molecule antagonists, cell-based qHTS assay (AID 1963595; active means well fitted inhibition curve with a large enough effect in the signal ratio in the repeat runs, with a control signal flat; the % refers to the signal ratio). In outline:
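Cells were plated and grown for 24 h at 37 °C. Ro20-1724 (0.1 mM final) went in first, then compound for 10 min. NKH477 (200 nM) with quinpirole (12 nM) followed for 30 min at RT, then HTRF detection reagents for 1 h.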

Assay [16] deals with Muscarinic acetylcholine receptor M1 (Homo sapiens) (UniProt P11229). As to the kind of experiment: Cholinergic receptor muscarinic 1 (CHRM1) small molecule antagonists, cell-based qHTS assay (AID 1963588). Further: nearly all actives have a fitted effect of over 40% in size. In outline: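 Compounds were tested at 15 concentrations in three independent runs. Dye-loaded CHRM1-CHO cells were exposed 5 min at room temperature before stimulation by acetylcholine added at 50nM. Intracellular calcium was read kinetically on FDSS for 3 min.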

The target is the same in assay [17]. As to the kind of experiment: Cholinergic receptor muscarinic 1 (CHRM1) small molecule agonists, cell-based qHTS assay (AID 1963589). Further: nearly all actives have a fitted effect of over 35% in size. The procedure, abridged: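 Fluorescent calcium dye reports M1 activation in stably transfected CHO cells. Compounds, 15 concentrations, added after 1 h dye loading at 37 C; kinetic reading at 1 sec intervals.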
Assay [18] in a line: cAMP Responsive Elements (CRE) small molecule antagonists, cell-based qHTS assay (AID 1963591; active means well fitted inhibition curve with a large enough effect in the signal ratio in the repeat runs, not every such curve was filed as active; the % refers to the signal ratio). The procedure, abridged: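 Stimulation used NKH477 at a final 0.25 uM for 3 h in compound-treated CRE-bla HEK293T cells, seeded 18 h beforehand. Reporter activity was measured with LiveBLAzer B/G FRET substrate after 2 h at room temperature.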

Chain of D(2) dopamine receptor (Homo sapiens) (P14416 whole entry, looked up): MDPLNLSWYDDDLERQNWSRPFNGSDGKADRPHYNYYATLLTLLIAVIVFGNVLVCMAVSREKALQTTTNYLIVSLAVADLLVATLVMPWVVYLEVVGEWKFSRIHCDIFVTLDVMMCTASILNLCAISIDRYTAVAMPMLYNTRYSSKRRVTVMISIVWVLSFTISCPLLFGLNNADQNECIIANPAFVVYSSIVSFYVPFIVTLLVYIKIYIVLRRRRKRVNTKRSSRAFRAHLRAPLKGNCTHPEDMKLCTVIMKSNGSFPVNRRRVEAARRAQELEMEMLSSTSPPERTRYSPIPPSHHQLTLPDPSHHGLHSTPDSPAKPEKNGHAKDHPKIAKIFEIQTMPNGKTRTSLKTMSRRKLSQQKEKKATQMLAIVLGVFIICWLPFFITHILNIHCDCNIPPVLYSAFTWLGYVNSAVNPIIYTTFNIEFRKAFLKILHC
Chain of Muscarinic acetylcholine receptor M1 (Homo sapiens) (P11229 whole entry, looked up): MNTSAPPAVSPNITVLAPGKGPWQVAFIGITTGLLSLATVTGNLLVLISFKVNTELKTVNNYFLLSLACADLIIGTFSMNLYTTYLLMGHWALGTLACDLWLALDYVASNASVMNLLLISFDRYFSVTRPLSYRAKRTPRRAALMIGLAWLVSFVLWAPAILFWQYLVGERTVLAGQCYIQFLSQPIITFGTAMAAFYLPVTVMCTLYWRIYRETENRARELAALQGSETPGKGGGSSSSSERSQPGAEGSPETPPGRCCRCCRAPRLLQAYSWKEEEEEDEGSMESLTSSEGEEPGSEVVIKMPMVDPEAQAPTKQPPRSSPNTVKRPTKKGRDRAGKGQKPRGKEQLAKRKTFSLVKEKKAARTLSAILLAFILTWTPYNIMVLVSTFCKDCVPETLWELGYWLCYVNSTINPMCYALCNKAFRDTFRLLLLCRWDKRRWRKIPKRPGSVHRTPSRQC
Chain of Gonadotropin-releasing hormone receptor (Homo sapiens) (P30968 whole entry, looked up): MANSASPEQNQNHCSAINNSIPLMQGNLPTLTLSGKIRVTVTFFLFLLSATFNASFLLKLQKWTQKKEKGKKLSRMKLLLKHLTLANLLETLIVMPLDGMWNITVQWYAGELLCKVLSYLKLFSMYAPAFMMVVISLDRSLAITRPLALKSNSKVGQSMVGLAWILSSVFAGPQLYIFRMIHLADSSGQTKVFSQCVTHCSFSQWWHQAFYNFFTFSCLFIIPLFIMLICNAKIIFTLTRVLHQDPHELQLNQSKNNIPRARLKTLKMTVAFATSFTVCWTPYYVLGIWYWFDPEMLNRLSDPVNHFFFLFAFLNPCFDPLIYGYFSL
Chain of KiSS-1 receptor (Homo sapiens) (Q969F8 whole entry, looked up): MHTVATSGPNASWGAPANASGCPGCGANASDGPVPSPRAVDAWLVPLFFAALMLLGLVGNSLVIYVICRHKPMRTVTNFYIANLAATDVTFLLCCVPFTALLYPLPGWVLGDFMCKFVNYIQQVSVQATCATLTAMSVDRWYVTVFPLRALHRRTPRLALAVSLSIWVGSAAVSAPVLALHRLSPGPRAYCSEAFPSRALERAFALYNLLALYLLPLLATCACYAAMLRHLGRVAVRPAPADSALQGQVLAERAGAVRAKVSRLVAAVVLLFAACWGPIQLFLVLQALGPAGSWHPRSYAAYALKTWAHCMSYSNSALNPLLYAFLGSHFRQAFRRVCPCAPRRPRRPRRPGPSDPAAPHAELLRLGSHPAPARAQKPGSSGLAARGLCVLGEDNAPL
Chain of Beta-2 adrenergic receptor (Homo sapiens) (P07550 whole entry, looked up): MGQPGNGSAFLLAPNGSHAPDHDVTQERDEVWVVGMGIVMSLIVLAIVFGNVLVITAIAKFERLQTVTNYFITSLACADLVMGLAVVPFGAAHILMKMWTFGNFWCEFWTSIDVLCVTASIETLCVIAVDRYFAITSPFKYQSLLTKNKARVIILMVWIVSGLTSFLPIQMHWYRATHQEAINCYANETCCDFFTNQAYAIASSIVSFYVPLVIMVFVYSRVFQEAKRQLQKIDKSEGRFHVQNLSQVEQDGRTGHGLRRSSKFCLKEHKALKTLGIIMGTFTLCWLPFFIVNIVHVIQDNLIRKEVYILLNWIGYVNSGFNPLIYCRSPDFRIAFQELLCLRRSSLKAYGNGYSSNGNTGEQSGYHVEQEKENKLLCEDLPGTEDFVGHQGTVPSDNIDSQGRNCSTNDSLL
Chain of 5-hydroxytryptamine receptor 2A (Homo sapiens) (P28223 whole entry, looked up): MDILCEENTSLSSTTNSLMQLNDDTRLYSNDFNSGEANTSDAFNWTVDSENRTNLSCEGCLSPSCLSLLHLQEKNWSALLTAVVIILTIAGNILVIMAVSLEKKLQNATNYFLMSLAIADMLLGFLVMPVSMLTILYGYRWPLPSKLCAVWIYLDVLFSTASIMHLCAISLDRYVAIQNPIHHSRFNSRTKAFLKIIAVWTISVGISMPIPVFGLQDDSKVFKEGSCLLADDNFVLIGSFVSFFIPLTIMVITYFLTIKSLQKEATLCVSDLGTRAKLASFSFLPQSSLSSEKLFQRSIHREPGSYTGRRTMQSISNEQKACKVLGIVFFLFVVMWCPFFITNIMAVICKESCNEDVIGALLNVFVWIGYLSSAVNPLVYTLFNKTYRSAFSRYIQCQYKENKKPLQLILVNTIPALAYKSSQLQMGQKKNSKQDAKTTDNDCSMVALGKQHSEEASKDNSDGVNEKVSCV

In the case of `CC(C)CC(C)O` (configuration not stated), the Potency entry in assay [1], in assay [2], in [3], in assay [4], in assay [5] and in assay [6] was “inactive” throughout. The Potency result in assay [7], in [8], in assay [9], in assay [10], in [11] and in assay [12] was “inactive” in each case. The Potency result in assay [13], in [14] and in assay [15] was “inactive” each time.

Turning to `O=[N+]([O-])c1ccc2nc[nH]c2c1`, the Potency result in assay [1], in assay [2], in assay [3], in assay [4], in [5] and in assay [6] was “inactive” each time. In addition, the Potency result in [7], in assay [8], in assay [10], in [16], in assay [17] and in assay [11] was “inactive” each time. The Potency result in assay [18], in assay [12], in assay [13], in [14] and in assay [15] was “inactive” each time.

Consider `CN(C)c1cccc(O)c1`, for which the Potency entry in assay [1], in assay [3], in assay [4], in [5], in [6] and in [7] was “inactive” in each case. Besides, the Potency entry in assay [8], in assay [9], in assay [10], in [16], in [17] and in [11] was “inactive” in each case. Besides, the Potency result in [18], in [12], in [13], in [14] and in assay [15] was “inactive” throughout. In [2], the Potency was 43.9 µM (active) and inactive.

As to `O=C(c1ccccc1)c1ccccc1O`, the Potency result in [1], in assay [2], in assay [3], in [4], in [5] and in assay [6] was “inactive” in each case. In addition, the Potency entry in assay [7], in assay [8], in assay [9], in assay [10], in [16] and in assay [17] was “inactive” in each case. Further, the Potency entry in assay [18], in assay [12], in assay [14] and in assay [15] was “inactive” each time.

Consider `CN1Cc2c(N)cccc2C(c2ccccc2)C1` (configuration not stated), for which the Potency entry in assay [1], in assay [2], in assay [3], in [4], in assay [5] and in assay [6] was “inactive” in each case. For the same molecule, the Potency result in [7], in assay [8], in assay [10], in [16], in [11] and in assay [18] was “inactive” throughout. The Potency entry in assay [12], in [13], in [14] and in assay [15] was “inactive” each time. Moreover, the Potency in [9] was 14.9 µM (active).

With `Cc1ccc2oc(=O)ccc2c1`, the Potency result in assay [1], in [2], in [3], in assay [4], in [5] and in [6] was “inactive” each time. Besides, the Potency entry in [7], in assay [8], in assay [9], in assay [10], in assay [16] and in assay [17] was “inactive” each time. Moreover, the Potency entry in assay [11], in assay [18], in assay [12], in assay [13], in assay [14] and in assay [15] was “inactive” in each case.

Regarding `c1ccc2c(c1)-c1cccc3c1c-2cc1ccccc13`, the Potency result in [1], in assay [3], in [4], in assay [5], in assay [6] and in assay [7] was “inactive” each time. For the same molecule, the Potency result in [8], in [9], in [10], in assay [16], in assay [17] and in [11] was “inactive” in each case. In addition, the Potency result in assay [12], in [14] and in assay [15] was “inactive” each time. Further, in assay [2], the Potency is 23.8 µM (active) and 21.7 µM (active).
